Source: PubChem BioAssay (NCI)
About 83,000 compounds went through this panel and 20% of them were active in at least one assay; those are over-represented in the sample as a whole.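 Assay: single dose, 48 h. Readout: percent growth (0 = no net growth; negative = cell death). Active: <10.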 Active and inactive are the calls of the source.

Legend:
Assay in all cases: NCI-60 one-dose screen, 48 h (100 = growth as untreated, 0 = no growth, -100 = all killed)
Conditions in all cases: 10 µM unless noted
SK-MEL-2 melanoma = system: SK-MEL-2 melanoma
EKVX NSCLC = system: EKVX NSCLC
SN12C renal = system: SN12C renal
UO-31 renal = system: UO-31 renal
TK-10 renal = system: TK-10 renal
ACHN renal = system: ACHN renal
CAKI-1 renal = system: CAKI-1 renal
A498 renal = system: A498 renal
CCRF-CEM leukemia = system: CCRF-CEM leukemia
MOLT-4 leukemia = system: MOLT-4 leukemia
SR leukemia = system: SR leukemia
RPMI-8226 leukemia = system: RPMI-8226 leukemia
OVCAR-5 ovarian = system: OVCAR-5 ovarian
OVCAR-4 ovarian = system: OVCAR-4 ovarian
SK-OV-3 ovarian = system: SK-OV-3 ovarian
IGROV1 ovarian = system: IGROV1 ovarian
OVCAR-3 ovarian = system: OVCAR-3 ovarian
HS 578T breast = system: HS 578T breast
NCI/ADR-RES ovarian = system: NCI/ADR-RES ovarian
OVCAR-8 ovarian = system: OVCAR-8 ovarian

Measured: growth

O=c1ccn(Cc2cn(-c3c4ccccc4nc4ccccc34)nn2)c(=O)[nH]1
inactive: SK-MEL-2 melanoma 98% | EKVX NSCLC 103% | SN12C renal 92.7% | UO-31 renal 88% | TK-10 renal 93.8% | ACHN renal 95.4% | CAKI-1 renal 96.8% | A498 renal 81.8% | CCRF-CEM leukemia 83.9% | MOLT-4 leukemia 79.5% | SR leukemia 38.8% | RPMI-8226 leukemia 87.3% | OVCAR-5 ovarian 114% | OVCAR-4 ovarian 109% | SK-OV-3 ovarian 90.9% | IGROV1 ovarian 80.9% | OVCAR-3 ovarian 110% | HS 578T breast 94.6% | NCI/ADR-RES ovarian 108%

CCCCNC(=O)Oc1ccc(/C(=C(\C)c2ccc(Cl)cc2)c2ccc(OCCN(CC)CC)cc2)cc1
active: SR leukemia 3.33%
inactive: SK-MEL-2 melanoma 117% | EKVX NSCLC 75% | SN12C renal 75.4% | UO-31 renal 47.8% | TK-10 renal 88.6% | ACHN renal 93.7% | CAKI-1 renal 81.4% | A498 renal 71% | CCRF-CEM leukemia 64.4% | MOLT-4 leukemia 58.4% | RPMI-8226 leukemia 63.9% | OVCAR-5 ovarian 73.4% | OVCAR-4 ovarian 69.6% | SK-OV-3 ovarian 75.3% | IGROV1 ovarian 81.6% | OVCAR-3 ovarian 69.1% | HS 578T breast 74.4% | NCI/ADR-RES ovarian 81.4%

COc1ccc(-c2nc(NN)c3c(C)nn(-c4ccc(F)cc4)c3n2)cc1
inactive: SK-MEL-2 melanoma 24.1% | EKVX NSCLC 59.4% | SN12C renal 44.5% | UO-31 renal 51.2% | TK-10 renal 77.3% | ACHN renal 40.2% | CAKI-1 renal 36.9% | A498 renal 20.8% | CCRF-CEM leukemia 23.4% | MOLT-4 leukemia 37.5% | SR leukemia 28.3% | RPMI-8226 leukemia 54.8% | OVCAR-5 ovarian 95.6% | OVCAR-4 ovarian 62.7% | SK-OV-3 ovarian 29.4% | IGROV1 ovarian 51.2% | OVCAR-3 ovarian 12% | HS 578T breast 25% | NCI/ADR-RES ovarian 34.7%

c1ccc2cc(C[n+]3ccn(CCCCCCCCCCCCn4cc[n+](Cc5ccc6ccccc6c5)c4)c3)ccc2c1
active: SK-MEL-2 melanoma -69.9% | EKVX NSCLC -62.6% | SN12C renal -76.4% | TK-10 renal -48.2% | A498 renal -32.6% | CCRF-CEM leukemia -68.3% | MOLT-4 leukemia -69.7% | SR leukemia -50% | RPMI-8226 leukemia -70.7% | OVCAR-5 ovarian -25.3% | OVCAR-4 ovarian -60.1% | SK-OV-3 ovarian -47.9% | IGROV1 ovarian -73.8% | OVCAR-3 ovarian -88.7% | HS 578T breast -59.2%
inactive: UO-31 renal 24.2% | ACHN renal 10.5% | CAKI-1 renal 41.9% | NCI/ADR-RES ovarian 61.7%

COc1ccc(C2CC(c3ccc(Nc4nc(Nc5ccc(F)cc5)nc(Nc5ccc(Cl)cc5)n4)cc3)=NN2C(C)=O)cc1 (configuration not stated)
active: UO-31 renal -65.4%
inactive: SK-MEL-2 melanoma 96.1% | EKVX NSCLC 109% | SN12C renal 103% | TK-10 renal 103% | ACHN renal 91.7% | CAKI-1 renal 108% | A498 renal 129% | CCRF-CEM leukemia 124% | MOLT-4 leukemia 93% | SR leukemia 107% | RPMI-8226 leukemia 90.8% | OVCAR-5 ovarian 104% | OVCAR-4 ovarian 99.3% | SK-OV-3 ovarian 107% | IGROV1 ovarian 40.4% | OVCAR-3 ovarian 128% | HS 578T breast 108% | NCI/ADR-RES ovarian 85%

Cc1ccc(C(=O)N/N=C/c2cccc([N+](=O)[O-])c2)cn1
inactive: SK-MEL-2 melanoma 111% | EKVX NSCLC 104% | SN12C renal 105% | UO-31 renal 76.6% | TK-10 renal 118% | ACHN renal 107% | CAKI-1 renal 87.1% | A498 renal 84.9% | CCRF-CEM leukemia 96.7% | MOLT-4 leukemia 92.1% | SR leukemia 108% | RPMI-8226 leukemia 93% | OVCAR-5 ovarian 108% | OVCAR-4 ovarian 111% | SK-OV-3 ovarian 102% | IGROV1 ovarian 108% | OVCAR-3 ovarian 118% | HS 578T breast 93.1% | NCI/ADR-RES ovarian 104%

COc1cc(/C=C/c2ccccc2)cc(OC)c1
inactive: SK-MEL-2 melanoma 93.7% | EKVX NSCLC 78.9% | SN12C renal 100% | UO-31 renal 80.1% | TK-10 renal 95.9% | ACHN renal 96.6% | CAKI-1 renal 81.3% | A498 renal 88.7% | CCRF-CEM leukemia 108% | MOLT-4 leukemia 89.3% | SR leukemia 86.7% | OVCAR-8 ovarian 97.7% | OVCAR-5 ovarian 95.6% | OVCAR-4 ovarian 105% | SK-OV-3 ovarian 106% | IGROV1 ovarian 84.6% | OVCAR-3 ovarian 105% | HS 578T breast 104% | NCI/ADR-RES ovarian 99.6%

COc1cc(C2CC(c3cccc(Br)c3)=NN2C(C)=O)cc(OC)c1OC (configuration not stated)
inactive: SK-MEL-2 melanoma 59.1% | EKVX NSCLC 52.7% | SN12C renal 41.8% | TK-10 renal 48.4% | ACHN renal 39.8% | CAKI-1 renal 39.1% | A498 renal 19.1% | CCRF-CEM leukemia 14.9% | MOLT-4 leukemia 19% | SR leukemia 46.3% | OVCAR-5 ovarian 46.5% | SK-OV-3 ovarian 45.3% | HS 578T breast 34.6%
active: UO-31 renal -27.7% | RPMI-8226 leukemia 4.29% | IGROV1 ovarian -17.3% | OVCAR-3 ovarian -22% | NCI/ADR-RES ovarian -19.5%

c1ccc(Cc2nn3cc(-c4ccccc4)nc3s2)cc1
inactive: SK-MEL-2 melanoma 97% | EKVX NSCLC 95.9% | SN12C renal 103% | UO-31 renal 95.4% | TK-10 renal 89.5% | ACHN renal 106% | CAKI-1 renal 98.7% | A498 renal 96.5% | CCRF-CEM leukemia 102% | MOLT-4 leukemia 93.9% | SR leukemia 82.1% | RPMI-8226 leukemia 98.3% | OVCAR-5 ovarian 109% | OVCAR-4 ovarian 106% | SK-OV-3 ovarian 112% | IGROV1 ovarian 106% | OVCAR-3 ovarian 105% | HS 578T breast 115% | NCI/ADR-RES ovarian 102%

CC([C@H]1CCC2C3CCC4C(=O)C(NC=O)=CC[C@]4(C)C3CC[C@@]21C)N(C)C (some centres not stated)
inactive: SK-MEL-2 melanoma 82.3% | EKVX NSCLC 30.5% | SN12C renal 42% | TK-10 renal 84.1% | ACHN renal 58.2% | CAKI-1 renal 57.6% | A498 renal 65.1% | CCRF-CEM leukemia 28.7% | MOLT-4 leukemia 41.2% | SR leukemia 54.3% | OVCAR-8 ovarian 55.9% | OVCAR-5 ovarian 93.2% | SK-OV-3 ovarian 75.8% | IGROV1 ovarian 37.8% | OVCAR-3 ovarian 24.6% | HS 578T breast 33.6% | NCI/ADR-RES ovarian 57.5%
active: UO-31 renal -65% | OVCAR-4 ovarian 6.05%

NCCCNc1nc2ccccc2c2c(=O)c3cc(F)cc(Cl)c3sc12
active: CCRF-CEM leukemia 6.83% | SR leukemia -17.3% | OVCAR-8 ovarian 5.77% | OVCAR-4 ovarian -65.3%
inactive: SK-MEL-2 melanoma 105% | EKVX NSCLC 91.9% | SN12C renal 82.7% | UO-31 renal 58.4% | TK-10 renal 106% | ACHN renal 61.9% | CAKI-1 renal 63.1% | A498 renal 66.3% | MOLT-4 leukemia 77.7% | OVCAR-5 ovarian 96.6% | SK-OV-3 ovarian 102% | IGROV1 ovarian 80% | OVCAR-3 ovarian 102% | HS 578T breast 88.3% | NCI/ADR-RES ovarian 85.5%

Cc1ccc(C(=O)NN2C(=O)CSC2c2cccc([N+](=O)[O-])c2)cn1 (configuration not stated)
inactive: SK-MEL-2 melanoma 100% | EKVX NSCLC 98.7% | SN12C renal 96.6% | UO-31 renal 14.9% | TK-10 renal 98.3% | ACHN renal 92.2% | CAKI-1 renal 79.5% | A498 renal 100% | CCRF-CEM leukemia 90.8% | MOLT-4 leukemia 105% | SR leukemia 109% | RPMI-8226 leukemia 82.7% | OVCAR-5 ovarian 94.7% | OVCAR-4 ovarian 95% | SK-OV-3 ovarian 114% | IGROV1 ovarian 73.3% | OVCAR-3 ovarian 92.9% | HS 578T breast 124% | NCI/ADR-RES ovarian 95.2%

COc1c(N2CC3CCCN(C(C)=O)C3C2)c(F)cc2c(=O)c(C(=O)N[C@H]3C(O)[C@@H](O)C(CO)O[C@H]3O)cn(C3CC3)c12 (some centres not stated)
inactive: SK-MEL-2 melanoma 111% | EKVX NSCLC 103% | SN12C renal 98.9% | UO-31 renal 92.2% | TK-10 renal 105% | ACHN renal 105% | CAKI-1 renal 101% | A498 renal 103% | CCRF-CEM leukemia 105% | MOLT-4 leukemia 116% | SR leukemia 108% | OVCAR-8 ovarian 107% | OVCAR-5 ovarian 104% | OVCAR-4 ovarian 110% | SK-OV-3 ovarian 115% | IGROV1 ovarian 114% | OVCAR-3 ovarian 109% | HS 578T breast 105% | NCI/ADR-RES ovarian 110%

COc1ccc(C(Cc2ccccc2)NCCN2CCOCC2)cc1 (configuration not stated)
inactive: SK-MEL-2 melanoma 95.9% | EKVX NSCLC 104% | SN12C renal 99.6% | UO-31 renal 84.5% | TK-10 renal 95.4% | ACHN renal 106% | CAKI-1 renal 98.8% | A498 renal 101% | CCRF-CEM leukemia 113% | MOLT-4 leukemia 93.8% | SR leukemia 96.4% | RPMI-8226 leukemia 109% | OVCAR-5 ovarian 94.7% | OVCAR-4 ovarian 98.7% | SK-OV-3 ovarian 102% | IGROV1 ovarian 91.8% | OVCAR-3 ovarian 100% | HS 578T breast 107% | NCI/ADR-RES ovarian 98.7%

Cc1ccc2c(-c3cc(-c4ccccc4)nc(N)c3C#N)cc(=O)oc2c1
inactive: SK-MEL-2 melanoma 97.1% | EKVX NSCLC 113% | SN12C renal 91.2% | UO-31 renal 86.3% | TK-10 renal 101% | ACHN renal 99.3% | CAKI-1 renal 100% | A498 renal 63.6% | CCRF-CEM leukemia 105% | MOLT-4 leukemia 94.5% | SR leukemia 100% | RPMI-8226 leukemia 101% | OVCAR-5 ovarian 96.9% | SK-OV-3 ovarian 104% | IGROV1 ovarian 110% | OVCAR-3 ovarian 106% | HS 578T breast 90.2% | NCI/ADR-RES ovarian 95.2%

CCc1cccc2c1S/C(=C/c1ccc(OC)cc1)C2=O
inactive: SK-MEL-2 melanoma 51% | EKVX NSCLC 93.9% | SN12C renal 49.4% | UO-31 renal 52.9% | TK-10 renal 127% | ACHN renal 54.1% | A498 renal 104% | CCRF-CEM leukemia 35.7% | MOLT-4 leukemia 34.5% | SR leukemia 15.1% | OVCAR-8 ovarian 55.9% | OVCAR-5 ovarian 76% | OVCAR-4 ovarian 59.4% | SK-OV-3 ovarian 79.3% | IGROV1 ovarian 30.4% | OVCAR-3 ovarian 23.8% | HS 578T breast 41.5% | NCI/ADR-RES ovarian 30.2%
active: CAKI-1 renal 6.96%
